Compound activity from PubChem.
BoNT-A LC inh2 – blocks Botulinum neurotoxin A light chain protease. multiplex microsphere protease substrate cleavage, flow cytometry. inhibition, % at 10 µM. 360,000 tested, 0.17% active; further: plate controls were buffer without enzyme for full effect and enzyme alone for no effect
Anthrax LF prot – anthrax lethal factor protease inhibition; P15917; multiplex microsphere protease cleavage assay, LF; inhibition, % at 10 µM; 360,000 tested, 0.12% active; AID 588501; further: plate controls were buffer without enzyme for full effect and enzyme alone for no effect
Target sequence (P15917 whole entry, looked up): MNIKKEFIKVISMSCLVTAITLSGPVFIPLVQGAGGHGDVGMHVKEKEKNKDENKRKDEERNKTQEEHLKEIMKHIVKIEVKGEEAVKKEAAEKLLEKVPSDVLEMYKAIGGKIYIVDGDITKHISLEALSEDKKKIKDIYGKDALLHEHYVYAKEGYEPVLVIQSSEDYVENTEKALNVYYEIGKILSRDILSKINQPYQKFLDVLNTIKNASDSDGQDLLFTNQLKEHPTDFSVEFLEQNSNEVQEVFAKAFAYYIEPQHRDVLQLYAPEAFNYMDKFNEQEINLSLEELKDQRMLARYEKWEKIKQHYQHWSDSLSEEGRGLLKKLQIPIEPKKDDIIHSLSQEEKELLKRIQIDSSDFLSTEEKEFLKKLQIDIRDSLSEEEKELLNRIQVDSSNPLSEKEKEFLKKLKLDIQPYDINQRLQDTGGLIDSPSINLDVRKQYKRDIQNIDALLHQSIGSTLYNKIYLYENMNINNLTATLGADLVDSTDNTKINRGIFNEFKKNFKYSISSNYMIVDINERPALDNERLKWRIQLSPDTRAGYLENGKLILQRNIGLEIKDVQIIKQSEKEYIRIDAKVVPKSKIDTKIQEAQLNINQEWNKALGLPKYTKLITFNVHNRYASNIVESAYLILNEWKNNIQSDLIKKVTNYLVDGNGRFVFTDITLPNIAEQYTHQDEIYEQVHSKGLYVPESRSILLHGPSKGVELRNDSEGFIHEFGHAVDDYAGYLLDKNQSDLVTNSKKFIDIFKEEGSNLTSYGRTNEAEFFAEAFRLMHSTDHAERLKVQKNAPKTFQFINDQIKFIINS
BoNT-F LC inh – BoNT F light chain protease inhibition | inhibition, % at 10 µM | Multiplex microsphere protease cleavage assay, flow cytometry | 360,000 tested, 0.22% active; in the data active means inhibition above about 35%, passing the limit was not always enough; inconclusive means no clear call, values can overlap the other calls; further: plate controls were buffer without enzyme for full effect and enzyme alone for no effect
MazEF act – increases E. coli MazEF RNase cleavage of RNA | P0AE70 | FAM/BHQ RNA-DNA oligo cleavage fluorescence, 5 h | activation, % at 20 µM | 350,000 tested, 0.32% active | AID 504720; in the data active means activation above about 50%
Bead autofluor – counter-screen for toxin protease inhibitors: compound fluorescence; fluorescence intensity (no concentration beside the values); 360,000 tested, 3.1% active; compound autofluorescence counterscreen, microsphere flow cytometry; active compounds read high; in the data active means fluorescence intensity above about 16000; inconclusive means no clear call, values can overlap the other calls
VHR inh abs – blocks human VHR1 dual specificity phosphatase; P51452; recombinant VHR phosphatase, pNPP absorbance; inhibition, % at 13.3 µM; 290,000 tested, 0.52% active; AID 1654; in the data active means inhibition above about 50%
The depositor's hits bear a star; ? = inconclusive; . = not tested or not shown. A selection: hits, their analogues and other compounds. The true share with any hit is near 4.1%. Unless noted, no stated cut-off is given here; in the data, active means inhibition above about 30%; inconclusive means no clear call, values can overlap the other calls; inactive means below that.

SMILES	BoNT-A LC inh2	Anthrax LF prot	BoNT-F LC inh	MazEF act	Bead autofluor	VHR inh abs
CCN(C(=O)CSc1nnnn1-c1ccc(Cl)cc1)C1CCS(=O)(=O)C1 (stereo not drawn)	-0.8	1.1	-0.2	0.3	2790	.
O=C(C1CC1)N1CCC(c2nc(-c3ccc(S(=O)(=O)NCC4CCCO4)cc3)no2)CC1 (stereo not drawn)	7.4	-11.8	8.8	-0.1	19413*	11.9
COc1ccc(CCC(=O)NNC(=O)c2ccccn2)cc1OC	-2.4	0.3	?	5.2	5975	.
COc1ccccc1C(=O)NC(=S)/C=C1/N(C)c2ccccc2C1(C)C	49.2*	24.6	4.2	-8.1	2973	19.3
CCCNC(=O)c1cc(S(=O)(=O)N2CCc3ccccc32)ccc1F	-2.7	-0.5	-3.6	0.2	16850*	7.5
CCCCNC(=O)c1cc2c(=O)n3cccc(C)c3nc2n(Cc2ccncc2)c1=N	-3.7	0.5	-4.5	29.1	24016*	9.1
O=S(=O)(c1ccccc1)c1cnc(-c2cccnc2)nc1-c1ccc(Cl)c(Cl)c1	9.2	-20.9	10.8	-1.2	17469*	-3.7
CCOC(=O)c1cc(OC(=O)c2ccccc2)n(-c2ccccc2)n1	-1.4	-0.2	-1.3	-2.9	23849*	11.6
CC1(C(=O)Nc2ccc3c(c2)OCCO3)CCC(=O)N1CCc1c[nH]c2ccccc12 (stereo not drawn)	-0.7	-9.7	-8.3	.	4487	.
O=C(Nc1nccs1)c1cc2sccc2n1Cc1ccc(F)cc1	?	0.9	-2.6	0.4	16836*	23.2
CCCCN(CCCC)C1=Nc2ccccc2N/C1=C(/C#N)C(=O)OCC	64.8*	40.1*	33.6	-4.0	2940	21.3
Cn1c(=O)oc2ccc(C(=O)CSc3nnnn3-c3ccccc3)cc21	?	-8.2	-1.1	-9.4	19593*	41.9
O=C(COC(=O)c1ccc2c(c1)OCCO2)NCc1ccc(Cl)cc1	0.2	-5.8	-2.4	4.5	3794	.
CN(C)c1oc(-c2ccccc2Cl)nc1C#N	-0.1	-2.2	-0.3	13.8	10580	14.6
Cc1cc(NC(=O)CN2C(=O)NC(CC(C)C)C2=O)ccc1Br (stereo not drawn)	.	.	.	5.7	.	.
Cn1nc(-c2ccc(N3CCCCC3)c(NC(=O)c3ccco3)c2)c2ccccc2c1=O	?	-2.0	-1.7	-9.1	23305*	-7.7
CCOC(=O)c1sc(-c2ccccc2)cc1NC(=O)Nc1ccccc1	4.0	0.3	2.4	-6.9	2659	10.2
CC1Cn2c(nc3sc4c(c3c2=O)CC(C)(C)OC4)N1CCO (stereo not drawn)	-2.8	7.6	-12.8	3.6	3982	53.0*
COc1ccc(CNCCS(=O)(=O)NN2CCOCC2)cc1	-0.1	-7.4	-2.7	15.6	3896	.
O=C(COc1ccc(F)cc1)Nc1ccc(-n2cnnn2)cc1	?	0.9	0.6	-0.9	20385*	21.8
COc1ccc(CNC(=O)/C=C/c2cc([N+](=O)[O-])ccc2OC(F)F)cc1OC	?	-13.2	15.0	18.6	18771*	26.1
OC(C[n+]1ccccc1)c1ccccc1 (stereo not drawn)	-2.9	1.5	?	3.6	4162	1.0
CC1CCc2[nH]c3ccc(C(=O)N(C)CC(=O)Nc4ccccc4C(F)(F)F)cc3c2C1 (stereo not drawn)	-2.6	1.5	1.8	0.0	6538	.
Cc1ccc(N2CC(C(=O)OCC(=O)C(C)(C)C)CC2=O)cc1 (stereo not drawn)	0.0	-4.0	-1.6	8.7	23049*	32.7
Cc1c(C)c2c(OCC(=O)NCc3ccccn3)cc3c(c2oc1=O)CCC(C)(C)O3	0.4	0.3	-0.2	6.3	5086	20.5
SMILES	BoNT-A LC inh2	Anthrax LF prot	BoNT-F LC inh	MazEF act	Bead autofluor	VHR inh abs
COc1ccc(C(=O)NC2CCC(O)CC2)cc1S(=O)(=O)NCc1ccc(Cl)cc1 (stereo not drawn)	.	.	.	-19.9	.	.
CCN(C(=O)COC(=O)Cn1c(=O)oc2ccccc21)c1c(N)n(Cc2ccccc2)c(=O)[nH]c1=O	5.6	?	6.7	1.7	?	.
Cc1ccc(-c2csc(Cc3nc(-c4cc5ccccc5oc4=O)cs3)n2)cc1	5.7	2.3	5.3	-3.9	7025	23.5
CCc1c(C)sc(NC(=O)c2cc(-c3ccco3)on2)c1C#N	0.8	0.7	-1.1	5.1	23332*	11.3
CCC(CC)NC(=O)COC(=O)c1ccc(NS(=O)(=O)c2ccc3c(c2)OCCO3)cc1	?	-5.3	-5.9	-0.2	23057*	-9.9
CC1(C)CC(=O)C=C(c2ccc(COC(=O)c3ccccc3)cc2)C1=O	0.5	-0.7	-4.8	-7.9	3413	.
C=C[C@](C)(CC[C@@]1(C)C(C)CC(OC2OC(C)C(OC3OC(COC(C)=O)C(O)C(O)C3O)C(O)C2O)[C@@]2(C)C(C)=CCCC12)OC1OC(C)C(O[C@@H]2O[C@@H](C)C(O)C(O)[C@H]2O)C(O)C1O (stereo partly drawn)	-0.2	1.3	-4.5	6.0	2878	.
Clc1ccc2nc(N3CCNCC3)nc(-c3ccccc3)c2c1	9.9	4.6	-56.8	37.1	2954	51.7*
COc1ccc(Cc2nc3ccc(C(=O)NCCc4cccc(C)n4)cc3o2)cc1	-1.1	-2.7	-2.3	-11.3	4083	28.7
OC(Cn1c2ccccc2c2ccccc21)C[n+]1cccc2ccccc21 (stereo not drawn)	?	-2.9	-19.4	50.5*	20032*	56.7*
Cc1ccccc1-c1nc(CS(=O)(=O)CC(=O)NCCCN2CC(C)CC(C)C2)c(C)o1 (stereo not drawn)	3.2	-2.5	8.0	11.0	4832	100.8
O=C(Nc1c(C(=O)Nc2cccc(F)c2)oc2ccccc12)c1ccc2c(c1)OCO2	-0.4	-4.8	-8.3	-5.0	8437	39.1
CCN(CC)CC(O)Cn1c(C)c(-c2ccccc2)c2cc([N+](=O)[O-])ccc21 (stereo not drawn)	-2.7	-13.2	-6.2	34.3	3765	6.0
COCCN(C(=O)COC(=O)/C=C/c1cccc(OC)c1)c1c(N)n(CC(C)C)c(=O)[nH]c1=O	-1.3	12.3	-8.7	2.5	?	.
Cc1cc(C)cc(Oc2nn[nH]n2)c1	-0.6	1.2	-3.8	1.5	24301*	26.9
O=C(O)COc1ccc(Cl)cc1C1CCCCC1	-0.2	2.3	-4.4	0.9	3940	.
COc1ccc(C(C)(O)c2nc(-c3cccs3)cs2)cc1 (stereo not drawn)	-0.3	-7.4	-6.3	.	4010	.
Cc1ccc(NS(=O)(=O)c2ccc(CCC(=O)NC3CC3)cc2)cc1	1.4	-1.9	1.8	0.6	23092*	4.7
N#C/C(=C/c1ccc(N2CCCCCC2)o1)c1cccc(F)c1	4.2	-1.0	1.6	-43.2	28830*	-16.4
C=CCNC(=S)NNC(=O)c1cccn(Cc2cccc(Cl)c2)c1=O	-2.1	-1.4	-3.1	5.7	24135*	28.2
Nc1ccccc1-c1nnn(CC(=O)Nc2ccc3c(c2)OCCO3)n1	1.7	0.2	-2.4	-17.2	5856	-9.1
Cc1ccc(C(=O)C(OC(=O)CNC(=O)c2ccc(Cl)cc2)c2ccccc2)cc1 (stereo not drawn)	?	-0.5	4.8	4.0	21549*	9.7
COc1ccc(CCC(=O)NC2CCCc3ccccc32)cc1OC (stereo not drawn)	0.4	-0.2	-12.0	0.7	3929	11.8
CCOc1cc(/C=C2/C(=N)N3C(=NC2=O)SN=C3S(=O)(=O)C(C)C)ccc1OC(=O)c1ccco1	1.6	-0.4	-0.8	61.8*	6340	-0.7
CCCn1c(SCC(=O)NCc2ccco2)nc2c1c(=O)n(C)c(=O)n2C	1.0	-0.1	-1.4	4.7	22819*	-2.4
COC(=O)Nc1ccc2c(c1)N(C(=O)CCN1CCN3CCCC3C1)c1ccccc1S2 (stereo not drawn)	?	-1.3	-3.7	-1.9	23102*	30.1
